Test results: PubChem BioAssay (EPA / NIEHS)
“And” between values parts separate entries of the source, which are not always exact repeats. Identical values can stand only once. Inconclusive results are not listed. The source made the active and inactive calls. The calls were made as follows: active = hit-call score of the fitted dose curve at least 0.9, where 1 is the maximum; inconclusive = response in the unintended direction; inactive = score below 0.9.

The molecules below were run against Peroxisome proliferator-activated receptor gamma (Homo sapiens) (UniProt P37231) (assay: ATG_hPPARg_XSP2: Attagene TRANS-FACTORIAL Multi-Species (XSP2) HepG2 Assay for human Peroxisome Proliferator-activated Receptor gamma (PPARg) (AID 2283829);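 also: actives raise reporter mRNA above DMSO so AC50 reflects PPARg activation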).
Sequence of Peroxisome proliferator-activated receptor gamma (Homo sapiens) (P37231 whole entry, looked up): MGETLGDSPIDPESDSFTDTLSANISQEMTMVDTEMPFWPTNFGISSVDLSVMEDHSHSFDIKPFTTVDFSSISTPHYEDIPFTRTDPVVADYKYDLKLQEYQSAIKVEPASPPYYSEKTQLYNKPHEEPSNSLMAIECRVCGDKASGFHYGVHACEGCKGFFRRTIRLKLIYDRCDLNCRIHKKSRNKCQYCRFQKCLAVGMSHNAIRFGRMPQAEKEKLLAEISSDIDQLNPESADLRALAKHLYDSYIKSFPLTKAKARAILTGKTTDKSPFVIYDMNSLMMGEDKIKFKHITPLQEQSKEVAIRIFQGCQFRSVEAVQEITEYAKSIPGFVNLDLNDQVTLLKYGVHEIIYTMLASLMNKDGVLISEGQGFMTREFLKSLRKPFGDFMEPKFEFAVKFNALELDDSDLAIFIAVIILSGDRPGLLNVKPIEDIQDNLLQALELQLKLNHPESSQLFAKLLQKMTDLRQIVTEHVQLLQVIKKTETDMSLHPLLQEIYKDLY
Procedure: ATG_XSP2_multi-species_TRANS is a cell-based, multiplexed assay created by modifying the existing Attagene TRANS-FACTORIAL system to include a panel of nuclear receptors from some or all the following species: human (Homo sapiens), mouse (Mus musculus), frog (Xenopus laevis), zebrafish (Danio rerio), chicken (Gallus gallus), and turtle (Chrysemys picta). The ECOTOX-FACTORIAL format uses HepG2, a human liver cell line, with measurements taken at 24 hours after chemical dosing in a 24-well plate. Xsp2 included 3 nM 6-alpha-fluorotestosterone and 1.5 nM norgestrel to stimulate the androgen receptor.ATG_hPPARg_XSP2 is one of 29 assay components measured or calculated from the ATG_XSP2_multi-species_TRANS assay. It is designed to make measurements of mRNA induction, a form of inducible reporter, as detected with fluorescence intensity signals by Reverse transcription polymerase chain reaction (RT-PCR) and Capillary electrophoresis technology.The assay endpoint ATG_hPPARg_XSP2 was analyzed in the positive analysis fitting direction relative to DMSO as the negative control and baseline of activity. Using a type of inducible reporter, measures of mRNA for gain-of-signal activity can be used to understand the reporter gene at the transcription factor-level as they relate to the gene PPARg. Furthermore, this assay endpoint can be referred to as a primary readout, because this assay has produced multiple assay endpoints where this one serves a reporter gene function. To generalize the intended target to other relatable targets, this assay endpoint is annotated to the nuclear receptor intended target family, where the subfamily is non-steroidal.
Human liver HepG2 cells are transiently transfected with multiple reporter transcription units (MRTUs) in 6-well plates using FuGene 6 reagent (Roche; 3 ml FuGene/1 mg DNA). The MRTU constructs are regulated by a cis-regulating element (promoter). […] A major difference between the CIS and TRANS system is that in CIS activities of endogenous TFs are measured, whereas the TRANS assay evaluates changes in activities of exogenous, chimeric NR-Gal4 proteins. […] At the end of 24 hour incubation, total RNA was isolated using TriZol reagent (Invitrogen). The isolated RNA is then reverse-transcribed using oligo(dT) primer and Mo-MLV reverse transcriptase (Invitrogen) with DNAse I (Ambion) treatment for 30 min. The one-tenth of the produced cDNA was amplified by PCR using Taq DNA polymerase (Invitrogen) and two reporter sequence-specific primers. The PCR products were fluorescently labeled by primer extension with 6-arboxyfluorescein (6-FAM) 5'-labeled reporter sequence-specific primer (2 min at 95 C, 20 s at 68 C and 10 min at 72 C) and these products were digested with 5U of HpaI (New England Biolabs) for 2h at 37 C. The fragments were purified using Qiaquick PCR columns (Qiagen), analyzed on an ABI 3130xL genetic analyzer (Applied Biosystems) with peak positions identified by using a set of X-rhodamine (ROX)-labeled MapMarker1000 molecular weight standards (BioVentures). The raw capillary electrophoresis data was processed using Attagraph software (Attagene).
In the case of `Oc1ccc(-c2ccccc2)cc1`, the AC50 is reported as 63.1 µM (active) and 100 µM (active). `C[C@]12CC[C@H](O)CC1=CC[C@@H]1[C@@H]2CC[C@]2(C)C(=O)CC[C@@H]12` was tested, and the outcome was “inactive”. In the case of `CC1(C)CCC(Cc2ccc(Cl)cc2)C1(O)Cn1cncn1` (stereo not drawn), the outcome is reported as “inactive”. For `COP(=O)(OC)O/C(=C\Cl)c1cc(Cl)c(Cl)cc1Cl`, the AC50 was 15 µM (active). With `O=S(=O)(c1ccc(Cl)cc1)c1ccc(Cl)cc1` the AC50 was 11.4 µM (active) and 6.91 µM (active). For `O=C1C2(Cl)C3(Cl)C4(Cl)C(Cl)(Cl)C5(Cl)C3(Cl)C1(Cl)C5(Cl)C24Cl` (stereo not drawn), the outcome was “inactive”. For `CC(=O)C=C(C)C`, the outcome was “inactive”. `C[C@H]1CCCC(=O)CCC/C=C/c2cc(O)cc(O)c2C(=O)O1` was tested, and the outcome was “inactive”. `Oc1c(I)cc(I)cc1I` was tested, and the AC50 was 12 µM (active) and 10.4 µM (active). `Clc1ccc(C2(Cn3cncn3)CC(Br)CO2)c(Cl)c1` (stereo not drawn) was tested, and the outcome was “inactive”. For `C[C@]12CCC(=O)C[C@@H]1CC[C@@H]1[C@@H]2CC[C@]2(C)[C@@H](O)CC[C@@H]12`, the outcome was “inactive”. `CC(C)C1CCC(Cc2ccc(Cl)cc2)C1(O)Cn1cncn1` (stereo not drawn) was tested, and the AC50 was 3.93 µM (active). With `CC12CC1(C)C(=O)N(c1cc(Cl)cc(Cl)c1)C2=O` (stereo not drawn) the outcome was “inactive”.
